Assay outcomes: PubChem, National Center for Advancing Translational Sciences (NCATS)
Sampled rows, rich in hits. Any-hit rate of the full collection: about 9.2%.
NPC1 promoter act: activators of NPC1 promoter | Huh7 NPC1 promoter luciferase reporter, 24 h | Potency, µM (highest dose often 9.22 µM), actives largely listed as activators | hit rate 2.4% among 320,000 | AID 485313; further: nearly all actives have a fitted effect of over 60% in size
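Stable NPC1-promoter luciferase Huh7 line; cpd (DMSO) 24 h, 37 °C, 5% CO2; Amplite luciferase reagent 10 min RT; luminescence readout. qHTS format.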
ELG1 repair inh: ELG1-dependent DNA repair inhibition. Potency, µM (titrated, usually from 46.1 µM), actives largely listed as inhibitors. AID 504467. hit rate 2.3% among 330,000. HEK293T ELG1-luciferase reporter, luminescence, 16 h; DNA damage induced by 5-fluorouridine; further: nearly all actives have a fitted effect of over 55% in size
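5-Fluorouridine DNA damage + compound/DMSO, 2,000 cells/well, 16 h, 37 °C/5% CO2. ONE-Glo, 30 min RT, luminescence. Readout = decrease in reporter signal.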
Rab9 prom act: activators of Rab9 promoter; Huh7 Rab9 promoter-luciferase reporter, luminescence, 24 h; Potency, µM (highest dose often 9.22 µM), hits mostly activators; hit rate 2.8% among 320,000; AID 485297; further: nearly all actives have a fitted effect of over 60% in size
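Measured in stably transfected Huh7 cells bearing a Rab9 promoter–luciferase construct: 24 h compound treatment at 37 °C, followed by luminescence detection.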
ELG1 genotoxic: inducers of genotoxicity in HEK293T ELG1-luciferase cells. Potency, µM (doses to about 46 µM), usual class: activators. hit rate 1.3% among 330,000. HEK293T ELG1-luciferase reporter, luminescence, 16 h; further: nearly all actives have a fitted effect of over 60% in size
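Genotoxic stress is detected as increased luminescence from luciferase-tagged ELG1 in HEK293T cells, measured with ONE-Glo after a 16 hr treatment at 37 °C.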
SMN2 splice enh: enhancers of SMN2 splice variant expression; Potency, µM (top dose mostly 46.1 µM), hits mostly activators; hit rate 2.8% among 210,000; AID 1458; HEK293 SMN2-luciferase splicing reporter, luminescence, 30-36 h; further: nearly all actives have a fitted effect of over 55% in size
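HEK293 cells carry an SMN2 […]–luciferase reporter in which exon 7 inclusion puts luciferase in frame. Cells were plated 10-12 h before compound addition, then incubated 30-36 h at 37C. ONE-Glo luminescence was read; sodium butyrate at 4.5 mM final served as control.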
FLuc modulator: counter-screen for miR-21 project: firefly luciferase inhibitors or activators; Potency, µM (top dose mostly 57.5 µM), usual class: inhibitors; P08659; hit rate 6.9% among 360,000; purified FLuc, Km substrates, luminescence inhibition; further: nearly all actives have a fitted effect of over 55% in size
Target sequence (P08659 whole entry, looked up): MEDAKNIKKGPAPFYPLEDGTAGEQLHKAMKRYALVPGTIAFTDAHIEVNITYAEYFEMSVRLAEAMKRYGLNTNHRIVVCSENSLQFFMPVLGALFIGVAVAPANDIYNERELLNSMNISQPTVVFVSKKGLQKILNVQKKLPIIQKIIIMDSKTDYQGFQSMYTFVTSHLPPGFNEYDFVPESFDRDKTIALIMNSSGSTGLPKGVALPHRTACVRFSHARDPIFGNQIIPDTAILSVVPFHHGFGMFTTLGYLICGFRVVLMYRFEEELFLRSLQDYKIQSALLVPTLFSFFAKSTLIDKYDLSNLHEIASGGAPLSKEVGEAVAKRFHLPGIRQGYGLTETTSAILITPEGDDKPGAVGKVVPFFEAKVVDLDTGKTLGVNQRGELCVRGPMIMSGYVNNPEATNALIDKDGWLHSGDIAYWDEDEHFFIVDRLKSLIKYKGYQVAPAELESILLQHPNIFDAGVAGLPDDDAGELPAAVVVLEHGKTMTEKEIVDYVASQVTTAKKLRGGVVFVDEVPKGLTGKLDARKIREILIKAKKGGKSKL
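Purified P. pyralis luciferase, 10 nM final, with Km-level 10 uM D-luciferin and 10 uM ATP in 50 mM Tris acetate pH 7.5, 10 mM Mg acetate, 0.01% Tween-20, 0.05% BSA; 6-point qHTS titration about 60 µM downward; luminescence read.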
Hits are given with their value; n = inactive; u = inconclusive; x = not tested or not shown; [ ] = another dose, or the depositor's remark. The call rests on the fitted dose curve; in most records, active means well fitted curve in the direction sought with a large enough effect; inconclusive means small, poorly fitted or top-dose-only effect, or another doubt; inactive means no such curve, though single readings can be large; an effect the other way counts as inactive or inconclusive.

SMILES | NPC1 promoter act | ELG1 repair inh | Rab9 prom act | ELG1 genotoxic | SMN2 splice enh | FLuc modulator
O=C1C(=O)c2c(C(=O)c3ccccc3)coc2-c2ccccc21 | n | u | n | 10µM | n | u
O=C(O)c1ccccc1C(=O)Nc1nc(-c2ccc3ccccc3c2)cs1 | n | u | u | n | x | 17µM
COc1ccc(NC(=O)c2cccc(OS(=O)(=O)N(C)C)c2)cc1 | 1.58µM | u | 2µM | n | 11.2µM | 6.01µM
COC(=O)C(Cc1ccccc1)NC(=O)c1ccc(NS(=O)(=O)c2ccc3[nH]c(=O)[nH]c3c2)cc1 (centres undefined) | n | n | n | n | x | n
O=C(c1ccc([N+](=O)[O-])cc1)N1c2ncnn2C2(CCCCC2)[C@@H]2CCCC[C@@H]21 | x | x | x | x | x | n
O=C(O)c1ccccc1-c1ccccc1C(=O)c1ccccc1 | x | x | x | x | n[9.22 µM] | x
CC(C)CC(=O)Nc1ccc(C(=O)Nc2cccc(O)c2)cc1 | n | u | u | u | x | 17µM
Cc1nn(C)c(C)c1NC(=O)c1ccccc1NC(=O)Nc1ccccc1 | n | n | n | n | x | 16.9µM
O=C(Nc1ccccc1)N1CCC2(CC1)CCN(C(=O)c1cccc(F)c1)CC2 | x | x | x | x | n | x
Cn1c(SCC(=O)NC2CCCC2)nnc1C(F)(F)F | n | n | n | n | x | n
c1ccc(COc2ccc(Oc3nc(N4CCCCC4)nc(N4CCOCC4)n3)nn2)cc1 | n | u | n | n | 22.4µM | n
CN(C(=O)c1ccccc1-c1ncc[nH]1)C1CCCN(Cc2ccccc2F)C1 (centres undefined) | n | n | n | n | x | n
Cc1ccc(-n2cc(CNCCn3nc(C)cc3C)c(-c3ccc(F)cc3)n2)cc1 | n | u | n | n | x | 26.9µM
Cc1cccc(-c2noc(CN(C(=O)c3ccc(C)c(C)c3)C(C)C)n2)c1 | x | x | x | x | n | n
Cc1ccc(OC(=O)c2ccc(S(=O)(=O)N(C)C)cc2)c(-n2nc3ccccc3n2)c1 | 3.98µM | u | 1.41µM | u | u | u
COc1ccc(/C=C/C(=O)OCC(=O)Nc2ccc(OC)c(S(=O)(=O)N3CCCCC3)c2)cc1 | n | n | n | n | n | 6.01µM
CCCCC(=O)Nc1cccc(-c2cn3ccccc3n2)c1 | n | u | n | n | x | 12µM
CC(Oc1ccc(Cl)cc1Cl)C(=O)NNC(=O)C(=O)N1CCCC1 (centres undefined) | n | n | n | n | x | n
COc1ccc(-c2ccc3c(N)c(C(=O)NC(C)C)sc3n2)cc1OC | n | n | n | n | x | 16.9µM
Cc1nc(S/C(=C/c2ccc(-c3ccc(Cl)cc3)o2)C(=O)O)n[nH]1 | n | n | n | n | n | 8.5µM
CC(=O)Nc1ccc(/C=C/c2ccc3cccc([N+](=O)[O-])c3n2)cc1 | n | n | n | n | x | u
Cc1c(C(=O)Nc2nc3ccccc3[nH]2)oc2ccc(Br)cc12 | n | u | u | u | x | 7.6µM
COc1cccc2cc(-c3nc4sc(C(=O)Nc5ccc(F)cc5F)c(C)c4c(=O)[nH]3)c(=O)oc12 | x | x | x | x | x | n
C=C1C(=O)C=C2CN(C(=O)c3ccccc3)[C@@](Cc3ccc(F)cc3)(C(=O)OC)[C@@H]12 | n | 2.91µM | n | n | n | n
NS(=O)(=O)c1ccc(C(=O)Nc2ccc(-c3nc4cccnc4s3)cc2)cc1 | 1.4µM | u | 1.4µM | u | x | 12µM
SMILES | NPC1 promoter act | ELG1 repair inh | Rab9 prom act | ELG1 genotoxic | SMN2 splice enh | FLuc modulator
O=C(N/N=C/c1ccccn1)c1ccc(NC(=O)c2ccccc2Cl)cc1 | n | n | n | n | x | u
COc1ccccc1CNC(=O)CCc1c(C)nn(-c2ccc(N3CCCCC3)nn2)c1C | x | x | x | x | x | n
Cc1cc(C)c(C(=O)COC(=O)c2ccc([N+](=O)[O-])o2)cc1C | n | n | n | n | n | n
Cc1ccc(CNC(=O)CN2N=C(c3ccc(C)cc3)CCC2=O)cc1 | x | x | x | x | x | n
COCCCn1cnc2c(c1=O)c1nc3ccccc3nc1n2-c1ccccc1 | n | n | n | n | n | n
CCC(C)c1ccccc1NC(=O)COC(=O)c1ccc2[nH]c3c(c2c1)CCCC3 (centres undefined) | n | 21µM | n | n | n | n
c1ccc(CNc2ncnc3c2ncn3C2CCCCO2)cc1 (centres undefined) | u | u | u | u | u | 27µM
CCOc1ccc(Cl)cc1S(=O)(=O)N1CCC(C(=O)NCc2cccnc2)CC1 | n | n | n | n | x | n
Cc1ccc(C(=O)Nc2ccc3c(c2)OCCO3)cc1 | 0.28µM | u | 0.32µM | 0.58µM | x | 0.43µM
COC(=O)[C@]1(C)N[C@H](CN(C)C(=O)Nc2ccc(Cl)cc2)[C@@H]2C(=O)N(C)C(=O)[C@@H]21 | x | n | x | n | x | x
Cc1cc2oc(=O)c(CC(=O)O)c(C)c2c2occ(-c3ccccc3)c12 | x | x | x | x | n | 6µM
COc1ccc(N2CCN(C(=O)CN3C(=O)NC4(CCCCC4C)C3=O)CC2)cc1 (centres undefined) | x | n | x | n | x | x
Cc1ccc(C2C(C#N)=C(N)Oc3c2sc2ccccc32)o1 (centres undefined) | n | n | n | u | n | 13µM
CC(C)[C@H](NC(=O)Nc1ccc(Oc2ccccc2)cc1)C(=O)O | n | n | n | n | n | 24µM
O=c1oc2ccccc2cc1-c1cn2cc(Cc3ccc(Cl)cc3)sc2n1 | x | x | x | x | n | n
COc1cc(/C=N/Nc2ccccn2)ccc1O | n | u | u | 9.2µM | x | 6µM
CCOc1ccc(NC(=O)c2cnccn2)cc1 | 2µM | u | 1.3µM | u | 2.5µM | 5.4µM
O=C(c1ccc(Cl)c(S(=O)(=O)NCc2ccccc2)c1)N1CCN(c2ccccn2)CC1 | n | 23µM | n | n | n | n
CN(C)/C=C/C(=O)c1ccc(Oc2ccccc2)cc1 | u | u | 1.41µM | 4.11µM | 12.6µM | 4.26µM
O=C(Nc1ccc(Cl)cc1)c1cc2c(Cl)nc3ccccc3c2s1 | x | x | x | x | n | n
O=C1CC(c2cc(F)cc(F)c2)c2cc3c(cc2N1)OCO3 (centres undefined) | x | x | x | x | n | n
CCOc1ccc(OCc2cccc(C(=O)N3CCCC3)c2)cc1 | 0.35µM | u | 0.45µM | 0.65µM | 2.8µM | 3µM
Cc1ccc2c(COC(=O)c3ccccc3Cl)cc(=O)oc2c1 | u | u | n | 15µM | x | 0.85µM
Cc1cccn2c(=O)c3cc(C#N)c(=NC(=O)c4cccs4)n(CCCOC(C)C)c3nc12 | n | n | n | n | x | n
CC(C)c1ccc(S(=O)(=O)c2cnc(SCC(=O)Nc3ccc4c(c3)OCCO4)[nH]c2=O)cc1 | x | x | x | x | n | 11µM
SMILES | NPC1 promoter act | ELG1 repair inh | Rab9 prom act | ELG1 genotoxic | SMN2 splice enh | FLuc modulator
O=C(c1cc2cc(Br)ccc2o1)N1CCN(c2ccccc2)CC1 | n | u | n | u | x | 19µM
COc1cc2ccccc2cc1C(=O)Nc1ccc(Cl)cn1 | 2µM | u | 1.4µM | u | x | u
Cc1ccc(-c2nc3ncccc3o2)cc1N | 4µM | u | 3.5µM | u | x | 15µM
COc1ccc(Cl)cc1N(CC(=O)Nc1ccccc1C(=O)N1CCOCC1)S(C)(=O)=O | n | n | n | n | x | n
O=c1cnc2cnc(Oc3cccc(Cl)c3)nc2n1C1CC1 | x | x | x | x | n | x
COC(=O)N1C2=C(c3ccccc3[C@@H]1CC(=O)Nc1ccc3ccc4cccc5ccc1c3c45)[C@@H]1C(=O)N(c3ccccc3)C(=O)[C@@H]1[C@H](C)C2 | x | x | x | x | n[9.22 µM] | x
COc1ccc(-n2nc(C(=O)NCC(=O)N3CCCC(C)C3)c3ccccc3c2=O)cc1Cl (centres undefined) | n | u | n | n | x | 5.36µM
CS(=O)(=O)C1=NSC2=NC(=O)/C(=C\c3ccc(OC(=O)c4ccco4)cc3)C(=N)N21 | n | n | n | n | x | 24µM
Clc1ccc(OCc2nc3ccccc3[nH]2)cc1 | 2µM | u | 1.12µM | u | 11.2µM | 3.38µM
